Assay results as given in PubChem BioAssay (Tox21).
Values without a mark were called inactive. The source made the active and inactive calls. Calls come from the whole dose curve; as a rule, active = well fitted curve in the direction sought with a large enough effect in the repeat runs; inconclusive = weak or mixed curves; inactive = flat fitted curve, though single readings scatter.

Assay: qHTS assay to test for compound auto fluorescence at 460 nm (blue) in HepG2 cell free culture (AID 720685)
Conditions: Cell-free culture medium, blue autofluorescence 405/460 nm; series mostly up to 91.3 µM; fluorescence, % of fluorescent control: at the top concentration
Excerpt: U.S. Tox21 Program National Center for Advancing Translational Sciences [NCATS] NIH Chemical Genomics Center [NCGC] U.S. Environmental Protection Agency [EPA] National Institutes of Environmental Health Sciences [NIEHS] National Toxicology Program [NTP] U.S. Food and Drug Administration [FDA] Tox21 Assay Overview: Compound auto fluorescence often interferes with screening of the compound library against various biological targets and signaling pathways. Some of these compounds may have fluorophoric properties. Such properties may interfere with the assay outputs resulting in false positives and/or negatives. To decrease such complications and ensure the compound activities are relevant in terms of biological response, the Tox21 10K compound library was screened for auto fluorescence. From the fluorophores used as reporter signals in our screening assays, the auto fluorescence equivalencies of compounds against three fluorophores have been evaluated: Triamterene, Fluorescein and Rose Bengal sodium for blue, green and red fluorescence, respectively. The fluorescence intensities were measured using Excitation/Emission wavelengths at 405/460nm, 485/535nm and 540/590nm for blue, green and red labels, respectively. This assay includes the blue fluorescence data.
Tox21 Assay Protocol Summary: 5 uL of culture medium (MEM containing 10% FBS) per well was dispensed into black wall/clear bottom 1536-well plates using a Multidrop Combi Dispenser (ThermoFisher Scientific, Waltham, MA). After 23 nL compound or DMSO vehicle was transferred into assay plate by a pintool work station (Kalypsys, San Diego, CA), fluorescence intensities in the assay plates were measured by an Envision (PerkinElmer, Shelton, CT) plate reader using three labels for measuring blue, green and red fluorescence at […] 460, 535 and 590nm respectively.
% is set by controls: 0 for no effect and ±100 for the full control effect.

Q: With `C[C@H]1NCc2cc(-c3ccc4c(=O)c(C(=O)O)cn(C5CC5)c4c3OC(F)F)ccc21` as the molecule, how does the “fluorescence, % of fluorescent control” value read?
A: 0.397% [at 46 µM]

Q: With `Clc1sc(Cl)c(Cl)c1Cl` as the molecule, how does the “fluorescence, % of fluorescent control” value read?
A: -0.0159%

Q: For `C#CC1(O)CC[C@H]2[C@@H]3CCC4=CCCC[C@@H]4[C@H]3CC[C@@]21C` (stereo not given in full), which Potency is on record?
A: inactive

Q: Which “fluorescence, % of fluorescent control” value does the source give for `Cc1ccc(O)c(N)c1` here?
A: 0.193%

Q: Which “fluorescence, % of fluorescent control” value does the source give for `O=C1NC(=O)[C@@H]2CC=CC[C@H]12` here?
A: 0.0266%

Q: With `CCc1ccc(Br)cc1` as the molecule, how does the “fluorescence, % of fluorescent control” value read?
A: -0.0306% [at 95.7 µM]

Q: With `CCC(C)[O-].CCC(C)[O-].CCOC(=O)/C=C(/C)[O-].[Al+3]` as the molecule, how does the “fluorescence, % of fluorescent control” value read?
A: 0.0633%

Q: With `CN1CCN2c3ccccc3Cc3ccccc3C2C1` (stereo not given) as the molecule, how does the “fluorescence, % of fluorescent control” value read?
A: -0.0009% [at 46 µM]

Q: For `CC(=O)Oc1cc2c(s1)CCN(C(C(=O)C1CC1)c1ccccc1F)C2` (stereo not given), which “fluorescence, % of fluorescent control” value is on record?
A: 0.352% [at 46 µM]

Q: Which “fluorescence, % of fluorescent control” value does the source give for `Cc1ccc(C)cc1` here?
A: 0.0851%

Q: With `C=CC(C)(CCC=C(C)C)OC=O` (stereo not given) as the molecule, how does the “fluorescence, % of fluorescent control” value read?
A: -0.18%

Q: With `COc1ccc2cc1Oc1ccc(cc1)C[C@H]1c3c(cc4c(c3Oc3cc5c(cc3OC)CCN(C)[C@@H]5C2)OCO4)CCN1C` as the molecule, how does the “fluorescence, % of fluorescent control” value read?
A: 0.0167% [at 46 µM]

Q: Which “fluorescence, % of fluorescent control” value does the source give for `Nc1ccc(Oc2ccc(Cl)cc2)cc1` here?
A: -0.0259%

Q: With `CC1(C)CC(O)CC(C)(C)N1` as the molecule, how does the “fluorescence, % of fluorescent control” value read?
A: 0.026% [at 95.7 µM]

Q: For `Nc1nc(N)nc(-c2cc(Cl)ccc2Cl)n1`, which “fluorescence, % of fluorescent control” value is on record?
A: -0.0652% [at 46 µM]

Q: Which “fluorescence, % of fluorescent control” value does the source give for `OC12N=C(c3ccccc3)SC1Cc1cc(Cl)ccc12` (stereo not given) here?
A: 0.282%

Q: Which “fluorescence, % of fluorescent control” value does the source give for `C=Cc1ccccc1C=C` here?
A: 0.0362% [at 354 µM]

Q: With `CCCC(=O)OC(C)(C)Cc1ccccc1` as the molecule, how does the “fluorescence, % of fluorescent control” value read?
A: -0.236%

Q: For `Cc1cc(C)c(/C=C2\C(=O)Nc3ccccc32)[nH]1`, which “fluorescence, % of fluorescent control” value is on record?
A: 2.08% [at 46 µM]

Q: For `C=C(C)c1cccc(C(=C)C)c1`, which “fluorescence, % of fluorescent control” value is on record?
A: -0.0574%

Q: With `O=C(O)c1cc(O)c2ccccc2c1O` as the molecule, how does the “fluorescence, % of fluorescent control” value read?
A: -0.0634%

Q: Which “fluorescence, % of fluorescent control” value does the source give for `CCCCOC(=O)CO` here?
A: -0.0097%

Q: Which Potency does the source give for `CC[N+](CC)(CC)CCOc1ccc(/C=C/c2ccccc2)cc1` here?
A: inactive

Q: For `C=CC(=O)Nc1cc2c(Nc3ccc(F)c(Cl)c3)ncnc2cc1OCCCN1CCOCC1`, which “fluorescence, % of fluorescent control” value is on record?
A: 0.667% [at 46 µM]

Q: Which “fluorescence, % of fluorescent control” value does the source give for `COc1ccc(-c2coc3cc(O)ccc3c2=O)cc1` here?
A: 0.829%

Q: With `CN1CCCCC1CCN1c2ccccc2Sc2ccc(S(C)=O)cc21` (stereo not given) as the molecule, how does the Potency read?
A: inactive

Q: Which “fluorescence, % of fluorescent control” value does the source give for `CCCCC(CC)COC(=O)CCCCC(=O)OCc1ccccc1` (stereo not given) here?
A: -0.111%

Q: For `COc1cc(/C=C/c2ccccc2)oc(=O)c1`, which “fluorescence, % of fluorescent control” value is on record?
A: 0.0161% [at 95.7 µM]

Q: For `COC(=O)C1=C(C)NC(C)=C(C(=O)OCCN2CCN(C(c3ccccc3)c3ccccc3)CC2)C1c1cccc([N+](=O)[O-])c1` (stereo not given), which “fluorescence, % of fluorescent control” value is on record?
A: -0.104% [at 46 µM]

Q: For `O=C(c1ccc(O)c(O)c1)c1ccc(O)cc1O`, which “fluorescence, % of fluorescent control” value is on record?
A: 8.86%

Q: Which “fluorescence, % of fluorescent control” value does the source give for `c1cnccn1` here?
A: 0.0036% [at 95.7 µM]

Q: With `S=C([S-])NCCNC(=S)[S-].S=C([S-])NCCNC(=S)[S-].[Mn+2].[Zn+2]` as the molecule, how does the “fluorescence, % of fluorescent control” value read?
A: 0.0784% [at 46 µM]

Q: With `CCc1oc2ccccc2c1C(=O)c1cc(I)c(O)c(I)c1` as the molecule, how does the “fluorescence, % of fluorescent control” value read?
A: 0.443% [at 46 µM]

Q: For `O=[N+]([O-])c1ccc(F)c(Cl)c1`, which “fluorescence, % of fluorescent control” value is on record?
A: -0.017%

Q: With `COc1cc2nc(N3CCN(C(=O)c4ccco4)CC3)nc(N)c2cc1OC` as the molecule, how does the “fluorescence, % of fluorescent control” value read?
A: -0.0361% [at 46 µM]

Q: For `CC[N+](CC)(CC)CCOC(=O)C(C1CCCC1)C1CCCC1`, which “fluorescence, % of fluorescent control” value is on record?
A: 0.0487% [at 46 µM]

Q: Which “fluorescence, % of fluorescent control” value does the source give for `O=C(/C=C/c1ccc(O)c(O)c1)O[C@@H](C(=O)O)[C@@H](OC(=O)/C=C/c1ccc(O)c(O)c1)C(=O)O` here?
A: 7.24%

Q: With `CCCCCCCCCCCCOC(=O)c1ccc(O)cc1` as the molecule, how does the “fluorescence, % of fluorescent control” value read?
A: 0.016%

Q: With `CC(CCc1ccccc1)NCC(O)c1ccc(O)c(C(N)=O)c1` (stereo not given) as the molecule, how does the Potency read?
A: inactive

Q: Which “fluorescence, % of fluorescent control” value does the source give for `CC1=Nc2ccccc2C1(C)C` here?
A: 0.505%
